Compound activity as filed in PubChem BioAssay.
HSP90 inh = HSP90 inhibitors, primary screen, cell lysate, luminescence; Rabbit reticulocyte lysate, luciferase refolding luminescence, 3 h; inhibition, % at 5.6 µM; AID 1789, 2009; 290,000 tested, 0.91% active;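 active = inhibition above the screen-wide mean plus 3 SD, computed separately per campaign, cut at about 16% in these data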;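 note: inhibitors lower the luminescence because luciferase stays unfolded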
SENP8 block-1 = SENP8 protease inhibitors, primary screen, biochemical, luminescence; 330,000 tested, 1.2% active; purified SENP8, Z-RLRGG-aminoluciferin cleavage; Sentrin-specific protease 8 (Homo sapiens), Q96LD8; inhibition, % at 10 µM; in the data active = inhibition above about 50%
Target sequence (Q96LD8 whole entry, looked up): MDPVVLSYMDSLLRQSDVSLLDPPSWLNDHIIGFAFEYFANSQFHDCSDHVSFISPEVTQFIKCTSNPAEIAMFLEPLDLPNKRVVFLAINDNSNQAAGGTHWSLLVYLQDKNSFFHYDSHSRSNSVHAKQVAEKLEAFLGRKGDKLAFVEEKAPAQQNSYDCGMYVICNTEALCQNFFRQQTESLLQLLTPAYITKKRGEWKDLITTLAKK
SENP6 inh = SENP6 protease inhibitors, primary screen, biochemical, luminescence, uHTS | Recombinant SENP6 catalytic domain, aminoluciferin luminescence | 330,000 tested, 1.8% active | inhibition, % at 10 µM | AID 2599, 2010;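 active = inhibition above about 50% at the single tested dose, limit read from the data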
SENP7 inh = SENP7 protease inhibitors, primary screen, biochemical, luminescence, uHTS; Sentrin-specific protease 7 (Homo sapiens), Q9BQF6; recombinant SENP7, Z-RLRGG-aminoluciferin luminescence, 40 min; inhibition, % at 5 µM; 330,000 tested, 1.5% active; AID 434973, 2010;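 active = inhibition above about 50% at the single test dose, limit read from the data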
Target sequence (Q9BQF6 706-1050 limits assumed): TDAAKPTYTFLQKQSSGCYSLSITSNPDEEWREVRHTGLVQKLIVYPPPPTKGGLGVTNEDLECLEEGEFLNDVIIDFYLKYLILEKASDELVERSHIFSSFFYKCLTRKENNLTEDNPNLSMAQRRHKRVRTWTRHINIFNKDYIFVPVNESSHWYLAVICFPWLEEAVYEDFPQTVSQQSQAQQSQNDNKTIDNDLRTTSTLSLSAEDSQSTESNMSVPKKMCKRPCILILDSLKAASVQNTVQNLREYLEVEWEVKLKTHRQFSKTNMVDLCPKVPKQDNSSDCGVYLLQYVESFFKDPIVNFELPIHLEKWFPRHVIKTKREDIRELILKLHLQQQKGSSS
SENP8 block-2 = human SENP8 protease inhibitors, primary screen, biochemical, fluorescence, Nedd8 protein substrate, uHTS | recombinant SENP8 | inhibition, % at 20 µM | 360,000 tested, 0.64% active | AID 602440, 2012; in the data active = inhibition mostly above about 40%, no sharp cut-off; inactive = mostly below about 27%
A number is an active result; 0 = inactive; - = no result given. Sampled rows, rich in hits. Any-hit rate of the full collection: about 2.8%.

SMILES	HSP90 inh	SENP8 block-1	SENP6 inh	SENP7 inh	SENP8 block-2
Nc1[nH]n2c(=O)cc(-c3ccccc3)nc2c1N=Nc1ccc(S(N)(=O)=O)cc1	0	0	0	0	60
Cc1ccc(N2C(=O)c3ccccc3C2O)nc1 (stereo unspecified)	33	-	-	-	-
COc1ccccc1NC1=CC(=O)CC(c2ccccc2)C1 (stereo unspecified)	0	0	0	0	0
COC/C=C/C1=CC2=CC(=O)C(C)(OC(=O)c3cnc4ccccc4n3)C(=O)C2=CN1CC1CC1 (stereo unspecified)	-	0	0	0	44
CC1=CC(=O)C(C(C)=Nc2ccccc2Cl)C(=O)O1 (stereo unspecified)	0	0	0	0	0
O=C(COc1cc(Cl)c(Cl)cc1Cl)Nc1cccc(O)c1	0	0	0	63.4	0
O=C1c2ccccc2C(=O)c2cc(N3CCCCC3)ccc21	-	-	-	-	43.7
Fc1cccc2sc(Nc3nc4cc5c(cc4s3)OCCO5)nc12	0	0	0	0	0
N#C/C(=C(/O)COc1ccc(Cl)cc1)c1nc2ccccc2s1	0	81	93	0	0
Oc1ccc(/C=N/N2CCCCC2)cc1O	0	0	0	0	45.2
Cc1cc(-c2csc(NC(=O)c3ccc(=O)n(C)n3)n2)c(C)n1CC1CCCO1 (stereo unspecified)	0	0	0	0	43
O=C(Nc1nc(-c2ccc([N+](=O)[O-])cc2)cs1)c1c(F)cccc1F	0	0	0	0	0
c1ccc(-n2nnnc2Oc2cccc3cccnc23)cc1	0	0	0	0	0
COc1cc(C)c(CN2CCCCC2CO)cc1C (stereo unspecified)	0	0	0	0	0
Cc1ccccc1-n1c(=O)n(Cc2ccccc2)c(=O)c2[nH]cnc21	0	0	0	0	0
COc1cc(/C=N/NS(=O)(=O)c2ccc(C)c([N+](=O)[O-])c2)cc([N+](=O)[O-])c1O	0	0	0	0	41.4
CC(C)c1ccc(NC(=O)N2CCc3nc(NCc4cccc(Oc5ccccc5)c4)ncc3C2)cc1	-	-	-	-	0
CN1CCN(c2ncnc3c2cnn3-c2ccc(Cl)cc2)CC1	42	0	0	0	0
COC(=O)c1ccc(S(=O)(=O)N2C3CCC2CC(NC(=O)C2CC2)C3)cc1 (stereo unspecified)	0	0	0	0	0
COc1cccc2sc(Nc3nnc(-c4ccccc4Cl)o3)nc12	0	0	0	0	0
CC(=O)Oc1ccc2c(=O)c(-c3ccccc3)coc2c1	0	0	0	58.8	0
O=C(O)c1cccc(NC(=O)c2ccc3c(c2)C(=O)N(Cc2ccco2)C3=O)c1	0	84	89	88	0
CC(=O)NN1C(=O)/C(=C/c2ccc(Br)o2)SC1=S	0	0	0	0	44
Cn1cnnc1Sc1ccc(C(=O)NCCC23CC4CC(CC(C4)C2)C3)cc1[N+](=O)[O-]	0	0	0	0	0
CC1(C)Cc2ccccc2C2CC(O)C(=O)N21 (stereo unspecified)	0	0	0	0	40
SMILES	HSP90 inh	SENP8 block-1	SENP6 inh	SENP7 inh	SENP8 block-2
CCc1c(O)nc2sc3ccccc3n2c1=O	0	0	0	0	40.2
CCOC(=O)c1sc(NC(=S)NC(=O)c2ccc(OC)cc2)nc1C	16	0	0	0	0
COC(=O)c1cc(C)sc1NC(=O)C1CC=CCC1C(=O)O (stereo unspecified)	0	0	0	0	0
O=[N+]([O-])c1ccc(O)c(/C=N/NC2=NS(=O)(=O)c3ccccc32)c1	0	82	86	95	0
O=C1C2C(C(=O)N1/N=C/c1cc(Br)cc([N+](=O)[O-])c1O)C1C=CC2C12CC2 (stereo unspecified)	0	0	0	0	40.9
Cc1ccc2[nH]c3c(c2c1)CN(C(=O)CN1CCCCC1)CC3	0	0	0	0	-
COC(=O)c1sccc1NC(=O)c1ccncc1	0	0	0	0	0
CC(=O)Nc1cccc(NC(=O)c2oc3ccccc3c2C)c1	0	0	0	54	-
CCS(=O)(=O)N1Cc2ccccc2CC1C(=O)Nc1nc2ccccc2s1 (stereo unspecified)	26.3	0	0	0	0
O=[N+]([O-])c1ccc2nc(-c3ccc(OC(F)F)cc3)cn2c1	17	0	0	0	0
COC(=O)C1(C)NC(c2cccc(C)c2)C2C(=O)N(c3ccc(F)cc3)C(=O)C21 (stereo unspecified)	0	0	0	0	0
O=[N+]([O-])c1c(Nc2ccccn2)cc(Cl)c2nonc12	0	0	87.0	95.3	68.2
O=C(COc1ccc(Br)cc1Cl)NNC(=O)c1ccccc1	-	0	0	0	0
C/C(=N\N(C)C)C1=C(O)c2ccccc2C1=O	0	0	0	0	0
Cc1csc(NC(=O)/C=C/c2ccc3c(c2)OCO3)n1	0	0	77	61	0
COc1cccc(NC(=O)N2CCCCCC2)c1	0	0	0	0	0
Cc1cc2nn(-c3ccc(Cl)cc3)nc2cc1N	0	0	0	0	0
Cc1noc(C)c1C(=O)Nc1nc2ccccc2s1	-	93.6	96.6	97.8	0
O=C(Nc1ccc(N2CCCC2)cc1)C(Cl)c1ccccc1 (stereo unspecified)	0	0	66	0	0
O=C(O)c1ccccc1NS(=O)(=O)c1ccc(N/N=C/c2ccc(O)c(O)c2)c([N+](=O)[O-])c1	-	-	-	-	52.9
O=C(C1=C[C@@H](c2coc3ccccc3c2=O)C[C@@H](OCCCCO)O1)N1CCN(Cc2ccc3c(c2)OCO3)CC1	16.8	0	0	0	0
Oc1ccccc1N=Nc1nc(-c2ccccc2)c(-c2ccccc2)[nH]1	0	0	0	0	51
CC(/C=N/NC(=O)c1sc(N)nc1C)=C\c1ccccc1	0	0	0	69.4	0
C[C@H]1O[C@H](O[C@H]2[C@H](O)[C@@H](O)[C@@H](O[C@H]3[C@H](O)[C@@H](O)C(O)O[C@@H]3CO)O[C@@H]2CO)[C@H](O)[C@@H](O)[C@@H]1N[C@H]1C=C(CO)[C@@H](O)[C@H](O)[C@H]1O (stereo partly specified)	0	0	0	0	-
CC(C)(Oc1ccc(Cl)cc1)C(=O)NCc1n[nH]c(=O)c2ccccc12	-	0	0	0	0
SMILES	HSP90 inh	SENP8 block-1	SENP6 inh	SENP7 inh	SENP8 block-2
CC1CCCC(C)N1/N=C/c1ccc(O)c(O)c1 (stereo unspecified)	0	0	0	0	51.1
O=C(O)c1ccc(N=NNc2cccc([N+](=O)[O-])c2)cc1	0	95.6	94.9	98.2	40.2
Oc1ccc(-c2cnc(-c3ccc(O)cc3)nc2)cc1	0	0	0	0	0
COc1ccccc1N1CCN(C(=O)CCNS(=O)(=O)c2ccc3c(c2)CCC(=O)N3)CC1	16	0	0	0	0
CC1CCN(c2ccccc2NC(=O)c2ccc([N+](=O)[O-])o2)CC1	0	0	0	0	0
COc1ccc(C2C(C(C)=O)=C(C)Nc3ncnn32)cc1[N+](=O)[O-] (stereo unspecified)	0	0	0	0	0
O=c1c2c(nc3cc(-c4cccc(F)c4)[nH]n13)CCC2	0	0	60	0	0
COC(=O)c1ccccc1-c1ccc(/C=N/NC(N)=O)o1	0	0	0	0	0
CCC(CO)Nc1ncnc2c1cnn2-c1ccc(Cl)cc1 (stereo unspecified)	27	0	0	0	0
